Source: PubChem BioAssay
Unmarked numbers belong to inactive results. No rule for the calls is given here.

The compounds below were run against Pantothenate synthetase (Mycobacterium tuberculosis (strain ATCC 25618 / H37Rv)) (UniProt P9WIL5) (assay: Coupled enzyme confirmation of inhibitors against recombinant Mtb PanC (AID 375;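 also: 0% = full reaction with vehicle and 100% = no enzyme background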)). Settings: coupled enzyme assay; at 10 µM, hits give high values.
Pantothenate synthetase (Mycobacterium tuberculosis (strain ATCC 25618 / H37Rv)), sequence (P9WIL5 whole entry, looked up): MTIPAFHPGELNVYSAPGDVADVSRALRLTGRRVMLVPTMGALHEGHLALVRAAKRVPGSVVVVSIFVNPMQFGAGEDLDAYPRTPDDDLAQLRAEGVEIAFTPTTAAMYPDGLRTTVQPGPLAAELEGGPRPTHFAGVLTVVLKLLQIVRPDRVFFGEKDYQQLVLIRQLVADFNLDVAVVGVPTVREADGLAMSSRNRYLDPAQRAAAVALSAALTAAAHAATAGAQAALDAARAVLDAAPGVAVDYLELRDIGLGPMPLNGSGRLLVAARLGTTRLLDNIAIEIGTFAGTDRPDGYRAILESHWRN
`Cc1nc2sc(C(c3cccc(F)c3)N3CCCCC3)c(O)n2n1` (configuration not stated) was tested, and the inhibition was 0%. In the case of `S=C(c1cccs1)N1CCCC1`, the inhibition is reported as 0%. For `CCC[C@@H]1C[C@@H](C(=O)N[C@H]([C@@H](C)O)[C@H]2O[C@H](SC)[C@H](O)[C@@H](O)C2O)N(C)C1` (some centres not stated), the inhibition was 0%. `Cc1ccc(C2c3c(oc4ccccc4c3=O)C(=O)N2c2nnc(C(C)C)s2)o1` (configuration not stated) was tested, and the inhibition was 7%. `c1ccc(CNc2c3c(nc4ncnn24)CCCC3)nc1` gave an inhibition of 0%. `COC(=O)c1ccc(Oc2nc(NC(C)C)nc(N(C)C)n2)cc1` was tested, and the inhibition was 1%. In the case of `COc1ccc(-n2nc3cc(C)c(N)c(Br)c3n2)cc1`, the inhibition is reported as 0%. `CCN(CC)CCN1C(=O)C(=O)/C(=C(/O)c2c(C)[nH]c(C(=O)OC)c2C)C1c1ccccc1OC` (configuration not stated) showed an inhibition of 0%. `O=c1c2cc(Cl)ccc2[nH]c(=S)n1Cc1ccco1` gave an inhibition of 8%. In the case of `C[C@@H]1CCC[C@H](C)N1NC(=O)c1ccc(Cl)c(S(N)(=O)=O)c1`, the inhibition is reported as 0%. Compound `CC(C)C1Cc2c(C#N)c(N)sc(=S)c2CO1` (configuration not stated) has an inhibition of 2%. `COc1cc(NC(=O)c2ccco2)c(OC)cc1NC(=O)CCC(=O)Nc1cc(C)cc(C)c1` gave an inhibition of 8%. `CCOC(=O)c1sc(NC(=O)c2c(C)nn(Cc3ccccc3)c2C)cc1C` gave an inhibition of 0%. For `O=C(COc1ccccc1)NCCSCc1ccco1`, the inhibition was 0%. In the case of `Cc1ccccc1OCCCN1C(=O)C(=O)c2cccc(C)c21`, the inhibition is reported as 0%. `CC(=O)Nc1c(C(=O)C2CC2)oc2ccccc12` showed an inhibition of 3%. Compound `COc1ccc(C(=O)Nc2ccccc2C(=O)NCCN2CCOCC2)cc1` has an inhibition of 0%.
